Screening results (PubChem)
A selection: hits, their analogues and other compounds. The true share with any hit is near 19%.
Cycloheximide cs = counter-screen for Shiga toxin inhibitors: cycloheximide protein synthesis inhibition. cell reporter, cycloheximide protein synthesis inhibition counterscreen. max response, %. hit rate 12% among 300,000; in the data active = max response mostly above about 13%, no sharp cut-off; inactive = mostly below about 14%; also: read at 38.3 µM for the half of the compounds with a filed dose; 0% is about no effect
Pf growth 96h = P. falciparum growth inhibition at 96 hours; Potency, µM (titrated, usually from 28.7 µM), for the others: top-dose activity change, negative = inhibition, hits mostly inhibitors; P. falciparum luciferase reporter growth, 96 h; AID 504834; hit rate 6.9% among 320,000; also: potency is read from the fitted curve at half-maximal effect; % is scaled to controls: 0 for no effect and ±100 for the full control effect
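Plates of compound plus infected erythrocytes (2% hematocrit, 0.05% parasitemia final) incubate 96 hours, 37 C, 5% CO2. Detection reagent added; reduced luminescence from the parasites' luciferase reporter flags inhibition.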
Pf growth 48h = inhibits P. falciparum growth in the first generation, 48 h. hit rate 5.9% among 310,000. AID 504832. Potency, µM (doses to about 28.7 µM), inactives show at the top dose activity change, negative = inhibition, hits mostly inhibitors. P. falciparum luciferase growth in erythrocytes, 48 h; also: potency is read from the fitted curve at half-maximal effect; % is scaled to controls: 0 for no effect and ±100 for the full control effect
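Luciferase-expressing P. falciparum in infected erythrocytes (2% hematocrit, 0.1% parasitemia final) in RPMI 1640/0.5% Albumax were exposed to compound for 48 hours at 37 C, 5% CO2; growth read as luminescence.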
SARS PLpro yeast = SARS-CoV PLP inhibition in yeast | S. cerevisiae expressing SARS-CoV PLpro, growth rescue | Potency, µM (doses to about 32.9 µM), without a hit: at the highest dose activity, positive = growth rescue, most hits filed as activators | hit rate 0.19% among 330,000 | AID 485353; calls by dose curve; also: potency is read from the fitted curve at half-maximal effect; 0% is about no effect; nearly all actives have a fitted effect of over 55% in size
Shiga toxin inh = blocks Shiga toxin action in Vero cells; Vero cells, Shiga toxin protein synthesis inhibition reporter; inhibition, % at 38.7 µM; hit rate 9.2% among 290,000; AID 2315; in the data active = inhibition mostly above about 28%, no sharp cut-off; inactive = mostly below about 43%; also: 0% is about no effect
AMA1 RON2 block = disrupts binding of P. falciparum AMA1 to RON2; AlphaScreen AMA1-biotinylated RON2 peptide binding; Potency, µM (titrated, usually from 58.2 µM), without a hit: at the highest dose activity change, negative = inhibition, most hits filed as inhibitors; hit rate 0.2% among 360,000;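 also: potency is read from the fitted curve at half-maximal effect; 0% = vehicle wells and -100% = peptide control; nearly all actives have a fitted effect of over 45% in size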
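AMA1 (3D7) with his tag at 25 nM final met compounds first, then biotinylated RON2 peptide at 25 nM; detection used donor plus acceptor beads, 10 µg/mL apiece, read by AlphaScreen after 30 min at room temperature.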
Numbers without * were called inactive; [ ] = dose if it differs, or a comment. Unless noted, calls follow the shape of the dose curve; as a rule, active = well fitted curve in the direction sought with a large enough effect; inconclusive = small, poorly fitted or top-dose-only effect, or another doubt; inactive = no such curve, though single readings can be large; an effect the other way counts as inactive or inconclusive.

`CCOC(=O)C1=NN(c2ccc(Cl)cc2)C(c2ccccc2)CC1=O` (stereo not drawn) gave Cycloheximide cs -1.8, Pf growth 96h inconclusive, Pf growth 48h 9.28µM*, SARS PLpro yeast 3.9%, Shiga toxin inh -0.5 and AMA1 RON2 block -19.1%.
For CN(C)c1ccc(C(=O)Nc2ccc(S(=O)(=O)NC3=NCCCCC3)cc2)cc1 the results were Cycloheximide cs -6.9, Pf growth 96h 11.7µM*, Pf growth 48h inconclusive, SARS PLpro yeast 15.7%, Shiga toxin inh -17.1 and AMA1 RON2 block -25.8%.
O=C(NCC1CCCCC1)c1csc([C@@H]2C[C@H](O)[C@@H](CO)O2)n1 was read as AMA1 RON2 block 8.2%.
For Cc1ccc(N(C)S(=O)(=O)c2cccc(C(=O)NC3CC(C)(C)NC(C)(C)C3)c2)cc1 the results were Pf growth 96h inconclusive, Pf growth 48h inconclusive, SARS PLpro yeast 1.2% and AMA1 RON2 block 1.8%.
Screening COc1ccc2nc(SCC(=O)Nc3ccccc3C)[nH]c2c1 returned Cycloheximide cs -2.8, Pf growth 96h -0.7%, Pf growth 48h 0.3%, SARS PLpro yeast 0.4%, Shiga toxin inh -4.8 and AMA1 RON2 block 6.0%.
For Cn1nc(OCC(=O)O)cc1C(F)(F)F the results were Cycloheximide cs 12.3, Pf growth 96h 16.6%, Pf growth 48h -5.0%, SARS PLpro yeast 0.0%, Shiga toxin inh 6.4 and AMA1 RON2 block 2.9%.
`O=C(NCCc1ccco1)C(=O)NCC1OCCCN1S(=O)(=O)c1ccccc1` (stereo not drawn) gave Cycloheximide cs -0.3, Pf growth 96h inconclusive, Pf growth 48h inconclusive, SARS PLpro yeast -3.3%, Shiga toxin inh -7.7 and AMA1 RON2 block -14.2%.
For COc1ccccc1OCCSc1nc2ccc([N+](=O)[O-])cc2s1 the results were Cycloheximide cs 10.3*, Pf growth 96h inconclusive, Pf growth 48h 5.9%, SARS PLpro yeast -2.6%, Shiga toxin inh -11.0 and AMA1 RON2 block inconclusive.
CCc1nnc(NC(=O)CN2CCCC(C)C2)s1 (stereo not drawn) was read as Cycloheximide cs -2.2, Pf growth 96h inconclusive, Pf growth 48h 3.5%, SARS PLpro yeast 1.1%, Shiga toxin inh -6.4 and AMA1 RON2 block 30.4%.
O=C(O)CCCC(=O)Nc1cc([N+](=O)[O-])ccc1O was read as Cycloheximide cs -1.8, Pf growth 96h 13.1µM*, Pf growth 48h 3.1%, SARS PLpro yeast 0.5%, Shiga toxin inh -2.4 and AMA1 RON2 block -2.6%.
Screening Cc1cc2nc(C)n(CCCNC(=O)Nc3cccc4ccccc34)c2cc1C returned Cycloheximide cs -4.4, Pf growth 96h -5.8%, SARS PLpro yeast 3.3%, Shiga toxin inh -10.9 and AMA1 RON2 block -27.6%.
Screening Cc1cc(C=NCCCO)c(C)n1-c1cc(Cl)ccc1Cl returned Cycloheximide cs 15.1, Pf growth 96h 2.6%, Pf growth 48h 8.7%, SARS PLpro yeast -3.0%, Shiga toxin inh -3.0 and AMA1 RON2 block -12.7%.
For Cc1cccn2cc(-c3c[nH]c4ccccc34)nc12 the results were Cycloheximide cs 40.8*, Pf growth 96h inconclusive, Pf growth 48h inconclusive, SARS PLpro yeast -3.0%, Shiga toxin inh 121.8* and AMA1 RON2 block -13.3%.
CCCCN(CCCC)CCCNC(=O)Cn1cc2c(n1)-c1c(oc(C(=O)N3CCCC3)c1C)CC2 was read as Cycloheximide cs -0.9, Pf growth 96h inconclusive, Pf growth 48h 11.7µM*, SARS PLpro yeast 2.8%, Shiga toxin inh -9.3 and AMA1 RON2 block 4.1%.
Screening COC(CNC(=O)C(=O)Nc1ccc2c(c1)N(S(=O)(=O)c1cccs1)CCC2)OC returned Pf growth 96h 2.8%, Pf growth 48h inconclusive, SARS PLpro yeast -3.0% and AMA1 RON2 block 10.7%.
`O=C(c1ccc(Nc2cccc(C(F)(F)F)c2)nc1)N1CCCC1` gave Cycloheximide cs 8.8, Pf growth 96h 16.5µM*, Pf growth 48h inconclusive, SARS PLpro yeast -5.5%, Shiga toxin inh 18.6 and AMA1 RON2 block 4.5%.
For COc1ccc(C2CC(=O)N(C)c3ccccc3S2)cc1OC (stereo not drawn) the results were Cycloheximide cs 56.7*, Pf growth 96h inconclusive, Pf growth 48h 82.2%, SARS PLpro yeast -2.3%, Shiga toxin inh 149.1* and AMA1 RON2 block 8.8%.
Screening CCCc1nc2c3ccccc3ccn2c1Cc1cccc(F)c1 returned AMA1 RON2 block -10.0%.
Cc1ccc(C2(C)NC(=O)N(CC(=O)NCCN3C(=O)S/C(=C\c4cccnc4)C3=O)C2=O)cc1 (stereo not drawn) was read as AMA1 RON2 block 5.9%[11.6 µM].
`O=C(Nc1ccc(N2CCOCC2)c(Cl)c1)c1ccc(Br)o1` gave Cycloheximide cs 79.2*, Pf growth 96h 19.5%, Pf growth 48h inconclusive, SARS PLpro yeast -27.7%, Shiga toxin inh 109.6* and AMA1 RON2 block 32.3%.
Screening CC(=O)NC1=NN(C(C)=O)C(C)(c2ccc(C)o2)S1 (stereo not drawn) returned Cycloheximide cs 18.9*, Pf growth 96h -16.0%, Pf growth 48h 19.7%, SARS PLpro yeast 0.0%, Shiga toxin inh 22.3 and AMA1 RON2 block 1.1%.
Screening S=C1SCN(CCc2ccccc2)CN1CCc1ccccc1 returned AMA1 RON2 block 131.3%.
`Clc1ccc(CSc2ccc(-c3ccco3)nn2)cc1` gave Cycloheximide cs 23.4*, Pf growth 96h 35.9%, Pf growth 48h 146.5%, SARS PLpro yeast -1.6%, Shiga toxin inh 125.6* and AMA1 RON2 block -2.9%.
Screening Cc1cc(SCC(=O)Nc2c(C)n(C)n(-c3ccccc3)c2=O)nc2ccccc12 returned Cycloheximide cs 0.7, Pf growth 96h inconclusive, Pf growth 48h 1.7%, SARS PLpro yeast inconclusive, Shiga toxin inh -4.9 and AMA1 RON2 block 36.9%.
Cc1nc(COC(=O)c2c(C)nn(-c3ccccc3)c2C)cs1 was read as Cycloheximide cs 35.5*, Pf growth 96h inconclusive, Pf growth 48h -19.2%, SARS PLpro yeast 2.6%, Shiga toxin inh 100.1* and AMA1 RON2 block -9.5%.
`O=S(=O)(c1ccc(F)cc1)N1CCN(c2nc(-c3ccc(F)cc3)nc3cc(Cl)ccc23)CC1` gave Cycloheximide cs 18.5 and Shiga toxin inh 21.2.
Screening COC(=O)C1=C2SCC(=O)N2C(N)=C(C#N)C1 returned Cycloheximide cs 9.5, Pf growth 96h -10.1%, Pf growth 48h -3.7%, SARS PLpro yeast 0.8%, Shiga toxin inh -12.6 and AMA1 RON2 block -1.7%.
